Measured values: PMC5540273 (PLoS ONE, 2017)

Key:
Settings in all cases: concentration: 1 μM, replicates: in singlicate; n = 1
[1] = tested on: DYRK1B
[2] = tested on: DYRK2
[3] = tested on: EGFR
[4] = tested on: EIF2AK1
[5] = tested on: EPHA1
[6] = tested on: EPHA2
[7] = tested on: EPHA3
[8] = tested on: EPHA4
[9] = tested on: EPHA5
[10] = tested on: EPHA6
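Also: KINOMEscan kinase panel screen.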

COc1cccc(C2=C(Nc3cccc(O)c3)C(=O)NC2=O)c1 [SB-390771]
%Inh [1]: 24%
%Inh [2]: 9%
%Inh [3]: 41%
%Inh [4]: 3%
%Inh [5]: 0%
%Inh [6]: 29%
%Inh [7]: 0%
%Inh [8]: 27%
%Inh [9]: 0%
%Inh [10]: 24%

COc1cc(Nc2nccc(N3CCC(NC(=O)Nc4ccc5c(c4)OCO5)C3)n2)cc(OC)c1OC (centres unmarked) [GSK1379766]
%Inh [1]: 0%
%Inh [2]: 0%
%Inh [3]: 0%
%Inh [4]: 0%
%Inh [5]: 14%
%Inh [6]: 0%
%Inh [7]: 0%
%Inh [8]: 7%
%Inh [9]: 0%
%Inh [10]: 4%

O=C1NC(=O)C(c2ccccc2Cl)=C1Nc1cccc(Cl)c1 [SB-342409]
%Inh [1]: 0%
%Inh [2]: 23%
%Inh [3]: 0%
%Inh [4]: 27%
%Inh [5]: 8%
%Inh [6]: 7%
%Inh [7]: 0%
%Inh [8]: 25%
%Inh [9]: 0%
%Inh [10]: 17%

Cc1cc(-c2c(-c3ccc(F)cc3)ncn2CCCN2CCOCC2)nc(N)n1 [SB-222517]
%Inh [1]: 20%
%Inh [2]: 34%
%Inh [3]: 0%
%Inh [4]: 0%
%Inh [5]: 0%
%Inh [6]: 0%
%Inh [7]: 0%
%Inh [8]: 20%
%Inh [9]: 9%
%Inh [10]: 30%

Cc1cccc(Nc2nc(N[C@H]3CCCC[C@H]3N)ncc2C(N)=O)c1.Cl [GSK986310]
%Inh [1]: 37%
%Inh [2]: 24%
%Inh [3]: 38%
%Inh [4]: 22%
%Inh [5]: 26%
%Inh [6]: 11%
%Inh [7]: 58%
%Inh [8]: 6%
%Inh [9]: 2%
%Inh [10]: 6%

COc1cccc(CC(=O)N2CCc3cc(-c4cn(C)c5ncnc(N)c45)ccc32)c1 [GSK2608899]
%Inh [1]: 22%
%Inh [2]: 22%
%Inh [3]: 23%
%Inh [4]: 87%
%Inh [5]: 0%
%Inh [6]: 0%
%Inh [7]: 19%
%Inh [8]: 4%
%Inh [9]: 5%
%Inh [10]: 10%

COc1ccc(NC(=O)c2ccoc2)cc1-c1ccc(C(=O)NCC2CC2)cc1 [GW810437]
%Inh [1]: 8%
%Inh [2]: 21%
%Inh [3]: 0%
%Inh [4]: 0%
%Inh [5]: 0%
%Inh [6]: 0%
%Inh [7]: 15%
%Inh [8]: 0%
%Inh [9]: 0%
%Inh [10]: 0%

N#CC1(c2cccc(C(=O)Nc3cccc(Oc4ccc5nc(NC(=O)C6CC6)sc5n4)c3)c2)CC1
%Inh [1]: 1%
%Inh [2]: 0%
%Inh [3]: 36%
%Inh [4]: 0%
%Inh [5]: 76%
%Inh [6]: 97.1%
%Inh [7]: 50%
%Inh [8]: 81%
%Inh [9]: 89%
%Inh [10]: 91.3%

COc1cccc2c(-c3ccncc3)c(-c3ccc(F)cc3)nn12 [GW468513]
%Inh [1]: 0%
%Inh [2]: 0%
%Inh [3]: 71%
%Inh [4]: 0%
%Inh [5]: 5%
%Inh [6]: 17%
%Inh [7]: 0%
%Inh [8]: 18%
%Inh [9]: 0%
%Inh [10]: 41%

Cl.O=C(Nc1ccc(Oc2ccc3[nH]c(NC(=O)c4ccco4)nc3c2)cc1)Nc1cc(C(F)(F)F)ccc1F [GW683134]
%Inh [1]: 6%
%Inh [2]: 0%
%Inh [3]: 44%
%Inh [4]: 4%
%Inh [5]: 91.8%
%Inh [6]: 95.2%
%Inh [7]: 20%
%Inh [8]: 93.6%
%Inh [9]: 48%
%Inh [10]: 96.4%

O=C(Nc1c(F)cccc1F)c1cc(C(=O)c2ccccc2F)c[nH]1 [GSK1326180]
%Inh [1]: 17%
%Inh [2]: 12%
%Inh [3]: 26%
%Inh [4]: 0%
%Inh [5]: 0%
%Inh [6]: 11%
%Inh [7]: 0%
%Inh [8]: 9%
%Inh [9]: 0%
%Inh [10]: 2%

CN(c1ccc(F)c(NC(=O)c2cccc(OC(C)(C)C#N)c2Cl)c1)c1ccc2nc(NC(=O)C3CC3)sc2n1
%Inh [1]: 46%
%Inh [2]: 0%
%Inh [3]: 64%
%Inh [4]: 7%
%Inh [5]: 58%
%Inh [6]: 67%
%Inh [7]: 31%
%Inh [8]: 20%
%Inh [9]: 0%
%Inh [10]: 27%

Fc1cc(Cl)ccc1Nc1ccnc2cc(-c3ccc(CN4CCSCC4)o3)ccc12 [GW560106]
%Inh [1]: 0%
%Inh [2]: 13%
%Inh [3]: 71%
%Inh [4]: 0%
%Inh [5]: 91.1%
%Inh [6]: 31%
%Inh [7]: 19%
%Inh [8]: 10%
%Inh [9]: 0%
%Inh [10]: 52%

O=C(Nc1n[nH]c2nc(-c3ccccc3)ccc12)C1CC1 [SB-708999]
%Inh [1]: 0%
%Inh [2]: 12%
%Inh [3]: 1%
%Inh [4]: 0%
%Inh [5]: 15%
%Inh [6]: 15%
%Inh [7]: 0%
%Inh [8]: 0%
%Inh [9]: 2%
%Inh [10]: 0%

Cc1ccc(Nc2ccnc(Nc3ccc(C)c(F)c3)n2)cc1O.Cl [GW582868]
%Inh [1]: 0%
%Inh [2]: 0%
%Inh [3]: 38%
%Inh [4]: 3%
%Inh [5]: 48%
%Inh [6]: 19%
%Inh [7]: 0%
%Inh [8]: 2%
%Inh [9]: 0%
%Inh [10]: 6%

CC(C)(C)c1ccc(C(=O)Nc2cn3cc(-n4ccnc4)ccc3n2)cc1
%Inh [1]: 94.8%
%Inh [2]: 67%
%Inh [3]: 9%
%Inh [4]: 0%
%Inh [5]: 0%
%Inh [6]: 0%
%Inh [7]: 16%
%Inh [8]: 0%
%Inh [9]: 0%
%Inh [10]: 12%

O=C(O)C(F)(F)F.O=c1[nH]ccc2nc(N[C@@H]3CCNC3)nc(Nc3ccc4c(c3)S(=O)(=O)CC4)c12 [GSK2181306]
%Inh [1]: 81%
%Inh [2]: 52%
%Inh [3]: 33%
%Inh [4]: 4%
%Inh [5]: 12%
%Inh [6]: 7%
%Inh [7]: 93.9%
%Inh [8]: 16%
%Inh [9]: 0%
%Inh [10]: 16%

Nc1ncnc2scc(-c3ccc(NC(=O)Cc4cc(F)ccc4F)cc3)c12.O=C(O)C(F)(F)F [SB-731254-M]
%Inh [1]: 0%
%Inh [2]: 0%
%Inh [3]: 80%
%Inh [4]: 95.2%
%Inh [5]: 13%
%Inh [6]: 100%
%Inh [7]: 21%
%Inh [8]: 24%
%Inh [9]: 0%
%Inh [10]: 0%

Cc1ccc(O)cc1Nc1ccnc2ccc(C(C)(C)C)cc12 [GW856805]
%Inh [1]: 19%
%Inh [2]: 19%
%Inh [3]: 37%
%Inh [4]: 44%
%Inh [5]: 99%
%Inh [6]: 92.9%
%Inh [7]: 71%
%Inh [8]: 91.3%
%Inh [9]: 99.3%
%Inh [10]: 79%

COc1ccc(C2=C(Nc3cccc(O)c3)C(=O)NC2=O)cc1 [SB-390766]
%Inh [1]: 100%
%Inh [2]: 30%
%Inh [3]: 32%
%Inh [4]: 5%
%Inh [5]: 11%
%Inh [6]: 0%
%Inh [7]: 0%
%Inh [8]: 0%
%Inh [9]: 0%
%Inh [10]: 0%

COC(=O)Nc1nc2ccc(Oc3ccc(NC(=O)Nc4cc(C(F)(F)F)ccc4F)cc3)cc2[nH]1.Cl [GW654607]
%Inh [1]: 42%
%Inh [2]: 13%
%Inh [3]: 29%
%Inh [4]: 26%
%Inh [5]: 90.9%
%Inh [6]: 98%
%Inh [7]: 39%
%Inh [8]: 96.8%
%Inh [9]: 66%
%Inh [10]: 97.7%

CN(c1ccc(NC(=O)N2CCN(CCCN3CCOCC3)CC2)cc1)c1ccnc(Nc2ccc(CS(C)(=O)=O)cc2)n1.Cl [GW830899]
%Inh [1]: 0%
%Inh [2]: 0%
%Inh [3]: 48%
%Inh [4]: 0%
%Inh [5]: 48%
%Inh [6]: 22%
%Inh [7]: 0%
%Inh [8]: 4%
%Inh [9]: 0%
%Inh [10]: 0%

CCn1c(-c2nonc2N)nc2c(-c3ccccc3)ncc(OCCCN)c21.O=C(O)C(F)(F)F.O=C(O)C(F)(F)F [GSK260205]
%Inh [1]: 0%
%Inh [2]: 14%
%Inh [3]: 56%
%Inh [4]: 90.8%
%Inh [5]: 24%
%Inh [6]: 0%
%Inh [7]: 12%
%Inh [8]: 0%
%Inh [9]: 0%
%Inh [10]: 0%

CN(c1ccc2c(c1)nc(NCc1ccccc1)n2C)c1ccnc(Nc2ccc(CS(C)(=O)=O)cc2)n1.Cl [GW811603]
%Inh [1]: 0%
%Inh [2]: 0%
%Inh [3]: 0%
%Inh [4]: 0%
%Inh [5]: 0%
%Inh [6]: 13%
%Inh [7]: 27%
%Inh [8]: 0%
%Inh [9]: 10%
%Inh [10]: 0%

Cc1ccc(-c2ccc3occ(-c4ccc(S(C)=O)cc4)c3c2)nn1 (centres unmarked)
%Inh [1]: 33%
%Inh [2]: 0%
%Inh [3]: 0%
%Inh [4]: 0%
%Inh [5]: 0%
%Inh [6]: 4%
%Inh [7]: 6%
%Inh [8]: 11%
%Inh [9]: 0%
%Inh [10]: 21%

CCn1cnc2c(NCc3ccccc3)ncnc21 [SKF-96418]
%Inh [1]: 37%
%Inh [2]: 15%
%Inh [3]: 0%
%Inh [4]: 0%
%Inh [5]: 0%
%Inh [6]: 0%
%Inh [7]: 0%
%Inh [8]: 7%
%Inh [9]: 0%
%Inh [10]: 0%

Cl.Cl.NC(CNC(=O)c1cc(Br)c(-c2ccnc3[nH]ccc23)s1)c1ccccc1 (centres unmarked) [GSK1322949]
%Inh [1]: 95%
%Inh [2]: 80%
%Inh [3]: 17%
%Inh [4]: 1%
%Inh [5]: 24%
%Inh [6]: 1%
%Inh [7]: 26%
%Inh [8]: 0%
%Inh [9]: 0%
%Inh [10]: 0%

CS(=O)(=O)c1cccc(CNc2nc(Nc3ccc4c(c3)CCC(=O)N4)ncc2C(F)(F)F)c1
%Inh [1]: 61%
%Inh [2]: 0%
%Inh [3]: 0%
%Inh [4]: 0%
%Inh [5]: 1%
%Inh [6]: 0%
%Inh [7]: 0%
%Inh [8]: 0%
%Inh [9]: 0%
%Inh [10]: 0%

CN(C)CCNS(=O)(=O)c1ccc(-c2ccnc3[nH]ccc23)cc1 [GSK977620]
%Inh [1]: 47%
%Inh [2]: 64%
%Inh [3]: 37%
%Inh [4]: 0%
%Inh [5]: 24%
%Inh [6]: 14%
%Inh [7]: 0%
%Inh [8]: 0%
%Inh [9]: 0%
%Inh [10]: 0%

CC(=O)Nc1cn2nc(Oc3cccc(NC(=O)c4cccc(C(F)(F)F)c4)c3)ccc2n1
%Inh [1]: 0%
%Inh [2]: 0%
%Inh [3]: 58%
%Inh [4]: 0%
%Inh [5]: 75%
%Inh [6]: 99.2%
%Inh [7]: 65%
%Inh [8]: 96%
%Inh [9]: 96.2%
%Inh [10]: 94.3%

Cc1ccc(C)c(NC(=O)Nc2ccc(C)c(-c3ccc(C(=O)Nc4ccncc4)cc3)c2)c1 [GSK1398473]
%Inh [1]: 25%
%Inh [2]: 10%
%Inh [3]: 35%
%Inh [4]: 0%
%Inh [5]: 0%
%Inh [6]: 19%
%Inh [7]: 0%
%Inh [8]: 29%
%Inh [9]: 15%
%Inh [10]: 16%

Cc1cccc(Nc2nc(NCCN)ncc2C(N)=O)c1 [GSK1292139]
%Inh [1]: 27%
%Inh [2]: 33%
%Inh [3]: 15%
%Inh [4]: 0%
%Inh [5]: 14%
%Inh [6]: 0%
%Inh [7]: 64%
%Inh [8]: 0%
%Inh [9]: 0%
%Inh [10]: 0%
